Screening data (PubChem)
TDP1 cell noCPT – qHTS for Inhibitors of human tyrosyl-DNA phosphodiesterase 1 (TDP1): qHTS in cells in absence of CPT | Potency, µM (titrated, usually from 46.2 µM), for inactives: at the highest dose activity change, negative = growth inhibition, hits mostly inhibitors | DT40 Tdp1-/- hTDP1 cells, no CPT, ATP luminescence, 48 h | 15% of 420,000 active | AID 686978, 2013; also: nearly all actives have a fitted effect of over 55% in size
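Growth kinetics read by CellTiter-Glo luminescence after ≥48 hr at 37 °C. Cells: DT40 Tdp1-/- stably carrying human TDP1, 400 per well, compound exposure in the absence of CPT (DMSO vehicle).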
KB-3-1 cytotox – qHTS assay for MDR1-selective chemotherapeutics: Primary screen using the parental adenocarcinoma cell KB-3-1; 1.4% of 400,000 active; KB-3-1 viability, CellTiter-Glo ATP luminescence, 72 h; AID 1347075, 2019; Potency, µM (highest dose often 46.1 µM), hits mostly cytotoxic; also: nearly all actives have a fitted effect of over 60% in size
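Cells are dispensed, compounds pinned in, plates held at 37 °C for 72 h, then CellTiter-Glo is added and luminescence read after 10 minutes. Cell line: parental KB-3-1 in phenol-red-free DMEM, 10% FBS.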
HT1080 IDH1KD tx – qHTS for induction of synthetic lethality in tumor cells producing 2HG: qHTS for the HT-1080-IDH1KD cell line | Potency, µM (highest dose often 46.1 µM), for the others: top-dose activity, negative = toxicity, most hits filed as cytotoxic | HT-1080 IDH1 knockdown viability, ATP luminescence, 48 h | 2% of 360,000 active;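 also: 0% = DMSO wells and -100% = cell-free medium wells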
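Using the IDH1-knockdown HT-1080 line run in the same batch and compound series as the NT line, viability after 48 h at 37 °C was determined by CellTiter-Glo luminescence and expressed as % activity.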
DT40 TDP1 CPT – qHTS for Inhibitors of human tyrosyl-DNA phosphodiesterase 1 (TDP1): qHTS in cells in presence of CPT; chicken DT40 Tdp1-/-;hTDP1 cells + 20 nM CPT, ATP luminescence, 48 h; AID 686979, 2013; Potency, µM (series often up to 46.2 µM), without a hit: top-dose activity change, negative = growth inhibition, most hits filed as inhibitors; 12% of 420,000 active; also: nearly all actives have a fitted effect of over 55% in size
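Chicken DT40 Tdp1-/- cells stably complemented with human TDP1 were seeded at 400 cells/well in medium containing 20 nM camptothecin, exposed to pin-transferred compounds, and grown at 37 °C for at least 48 hr. Viability was read as ATP luminescence.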
KB-V1 MDR tox – qHTS assay for MDR1-selective chemotherapeutics: Primary screen using the drug-selected MDR subline cells KB-V1. Potency, µM (highest dose often 46.1 µM), usual class: cytotoxic. 3.4% of 400,000 active. KB-V1 MDR cells viability, CellTiter-Glo, 72 h; also: nearly all actives have a fitted effect of over 60% in size
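Cytotoxicity toward P-gp-expressing KB-V1 cells was determined as loss of CellTiter-Glo luminescence after 72 h at 37 degrees C. Compounds were tested in quantitative HTS format across a concentration range, with curves fitted to normalized data.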
HT1080-NT tox – qHTS for induction of synthetic lethality in tumor cells producing 2HG: qHTS for the HT-1080-NT fibrosarcoma cell line; HT-1080-NT fibrosarcoma viability, CellTiter-Glo ATP luminescence, 48 h; 1.6% of 360,000 active; AID 686970, 2013; Potency, µM (titrated, usually from 46.1 µM), without a hit: top-dose activity, negative = less viability, usual class: cytotoxic;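 also: NT is the 2HG producing partner of a matched IDH1 knockdown line; 0% = DMSO-treated cells and -100% = media-only wells without cells; nearly all actives have a fitted effect of over 55% in size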
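750 cells/well, RPMI + 5% FBS; 2 h settle, compound pin-transfer, 48 h at 37 degrees C. CellTiter-Glo 10 min RT, luminescence. Normalized to DMSO and media-only wells.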
Starred values were filed as active, the others as inactive; i = inactive; ? = inconclusive; . = no result shown; [ ] = another dose, or the depositor's remark. Rows were chosen to be rich in hits. Some 19% of all compounds tested hit in one or more screens of this group. Calls follow the shape of the dose curve; as a rule, active = well fitted curve in the direction sought with a large enough effect; inconclusive = small, poorly fitted or top-dose-only effect, or another doubt; inactive = no such curve, though single readings can be large; an effect the other way counts as inactive or inconclusive. Unless noted, % is scaled to controls: 0 for no effect and ±100 for the full control effect; potency is read from the fitted curve at half-maximal effect.

SMILES | TDP1 cell noCPT | KB-3-1 cytotox | HT1080 IDH1KD tx | DT40 TDP1 CPT | KB-V1 MDR tox | HT1080-NT tox
COc1ccc(CNC(=O)C(=O)NCC2OCCN2S(=O)(=O)c2ccccc2)cc1 (stereo not drawn) | -24.4% | i | -0.2% | -12.6% | ? | 4.9%
CCOC(=O)C1(CCOc2ccccc2)CCN(Cc2cc(OC)ccc2OC)CC1 | 14.6µM* | i | -12.8% | ? | i | -18.3%
COc1cccc(CN(C)CC(=O)Nc2cc(S(=O)(=O)N3CCCC3)ccc2Cl)c1OC | ? | ? | -2.9% | 20.6µM* | 20.6µM* | -6.7%
Cc1cccc(CNC(=O)c2cnn(-c3ncc(C)c(-c4cccs4)n3)c2C2CC2)n1 | -24.1% | . | . | -4.8%[9.04 µM] | . | .
COc1ccc(-c2csc(NCCc3nc4cc(Cl)c(Cl)cc4n3CCCO)n2)cc1 | 18.4µM* | ? | ? | ? | i | -20.3%
CCOC(=O)c1sc(NC(=O)c2c(OC)cccc2OC)nc1C | -41.0% | i | -5.9% | -18.5% | i | -7.0%
CC(=O)Nc1ccc(NC(=O)C(C)OC(=O)CNS(=O)(=O)c2cccc(Cl)c2)cc1 (stereo not drawn) | -1.7% | i | 13.1% | -7.2% | ? | 4.0%
Cc1cc(C(=O)NC(C)CCc2ccccc2)ccc1[N+](=O)[O-] (stereo not drawn) | -23.9% | i | 1.6% | 19.8% | i | -0.5%
CCCn1c(=O)c2c(C(=O)OCC)cc(-c3ccco3)nc2n(CCC)c1=O | -17.1% | i | 2.6% | -0.1% | 18.4µM* | 3.2%
CC1CCN(c2nc3c(c(=O)n(C)c(=O)n3C)n2CCSc2ncccn2)CC1 | ? | i | 10.6% | ? | i | 3.5%
COC(=O)[C@]1(Cc2ccccc2)N[C@H](CN(C)S(=O)(=O)c2ccc(C(C)(C)C)cc2)[C@@H]2C(=O)N(C)C(=O)[C@@H]21 | ? | i | 5.1% | 18.4µM* | i | 8.2%
CC(C)(C)OC(=O)N1CCC(CC2CC(c3ccc(Cl)cc3)=NO2)(C(=O)NCC2CCCCC2)CC1 (stereo not drawn) | 16.4µM* | i | ? | 23.1µM* | i | ?
CCOc1cc(/C=N/N2CCN(Cc3ccccc3)CC2)ccc1O | -3.1% | ? | 0.7% | 15.8% | i | -0.9%
COc1ccc(N2CCN(C(=O)CSc3nnnn3-c3ccc4c(c3)OCCO4)CC2)cc1 | ? | i | -24.8% | ? | 20.6µM* | 0.0%
Cc1nnc(NC(=O)c2ccc(S(=O)(=O)N(C)Cc3ccccc3)cc2)o1 | 23.1µM* | i | ? | ? | ? | -24.5%
COc1ccc(NC(=O)c2cc3c(s2)CCC(C)C3)cc1S(=O)(=O)N1CCOCC1 (stereo not drawn) | 20.6µM* | i | -25.7% | ? | 3.66µM* | -13.6%
C/C(CCC(C)C)=N\NC(=S)NCc1ccccc1 | ? | i | 3.1% | ? | i | 0.8%
CCCCOC(=O)Oc1ccc2c(=O)c(Oc3cccc(C)c3)coc2c1 | -16.3% | i | 1.0% | -10.2% | i | -4.5%
CCN(CC)C(=O)c1sc(NC(=O)C2c3ccccc3Oc3ccccc32)c(C(=O)OC(C)C)c1C | 0.116µM* | i | . | ? | i | .
CCN1C[C@@H]2[C@@H]3C(=O)N(Cc4ccccc4)C(=O)[C@@H]3[C@](CC)(C1=O)N2C(=O)c1ccc(Cl)c(Cl)c1 | 25.9µM* | i | -3.8% | 16.4µM* | i | -8.2%
Cc1ccc(Cl)cc1N1CCN(C(=O)CCSCc2ccccc2F)CC1 | 23.1µM* | . | . | ? | . | .
COc1ccc(-c2cc(C(=O)N/N=C/c3sccc3C)c3ccccc3n2)c(OC)c1 | ? | ? | ? | ? | ? | -26.2%
O/N=C/c1cccc[n+]1CCCCCC[n+]1ccccc1/C=N/O | 13.6% | i | 13.5% | 3.7% | i | 17.6%
CCOc1ccc(NC(=O)CN(C)C(=O)c2cc(S(=O)(=O)N3CCCCC3)ccc2C)cc1OCC | ? | i | 12.0% | ? | ? | -2.8%
O=C(CCSCc1ccccc1F)N1CCN(c2ccccn2)CC1 | -21.5% | i | 8.8%[9.24 µM] | -16.5% | ? | 2.1%
SMILES | TDP1 cell noCPT | KB-3-1 cytotox | HT1080 IDH1KD tx | DT40 TDP1 CPT | KB-V1 MDR tox | HT1080-NT tox
CCOc1ccc2nc(NC(=O)CS(=O)(=O)c3ccc(C)cc3)sc2c1 | 16.4µM* | i | -6.2% | -14.3% | i | -2.1%
COc1ccc2cc(Br)ccc2c1CC(=O)NC1CC(C)(C)NC(C)(C)C1 | 23.1µM* | i | 16.4µM* | ? | ? | ?
O=C1CCC2=C1C1(CCCC1)N=C(Nc1nc3ccccc3o1)N2 | . | i | . | . | i | .
CCNC(=S)N(CCCN(C)C)Cc1cc2cc3c(cc2[nH]c1=O)OCCO3 | 1.2% | i | 7.4% | -2.6% | i | 2.1%
O=C(OCc1cccc(F)c1)c1ccc2c(c1)-c1ccccc1C2=O | ? | i | 11.6% | ? | i | -0.3%
NC(=O)Cn1c(=O)n(-c2ccc(F)c(Cl)c2)c(=O)c2sc3ccccc3c21 | ? | i | . | -15.3% | i | .
Cc1ccccc1-c1cc2nc(NCc3ccccc3)n(C)c(=O)c2s1 | ? | i | 0.0% | 9.2µM* | i | ?
Cc1cccc(Cc2c(C)nc3nc(SCC(=O)O)nn3c2C)c1 | -1.0% | i | -2.5% | -1.6% | ? | -2.4%
O=C1CN(C(=O)c2ccc(Br)o2)C(c2ccccc2)c2cc(Cl)ccc2N1 (stereo not drawn) | ? | ? | -16.8% | 14.6µM* | ? | -5.0%
O=C(/C=C/c1ccc(Br)cc1)c1ccco1 | 16.4µM* | ? | ? | 7.31µM* | i | ?
COc1ccc(Cl)cc1NC(=O)CN(C)C(=O)c1cc2c(s1)CCCC2 | ? | ? | -20.2% | ? | 13µM* | -8.0%
O=c1c(-c2cccc(F)c2)nc2cncnc2n1Cc1ccccc1 | 16.4µM* | . | . | ? | . | .
CN(C)c1ccc(CN(CC2CCCO2)C(=O)c2ccc(Br)cc2)cc1 (stereo not drawn) | -78.2% | . | . | ? | . | .
COc1ccc(C)cc1S(=O)(=O)Nc1ccc(F)cc1 | -10.3% | i | -3.2% | 5.1% | i | -10.8%
